This is a sample that favours compounds with a hit; in the whole collection about 18% have one here.
CtBP-E1A inh = CtBP/E1A binding inhibition | AlphaScreen GST-E1A/His-CtBP binding, 1536-well; stronger effect = lower value | AID 651724 | 340,000 tested, 0.49% active | activity change, % (no concentration beside the values); in the data active = activity change below about -65%; inconclusive = mostly about -30% to -63%
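AlphaScreen with 125 nM GST-E1A and 125 nM His-CtBP (5X stocks) in Tris pH 8.0, 300 mM NaCl, BSA, Tween 20, TCEP. Compounds preincubated 2 h at 37 deg C, then glutathione donor/nickel acceptor beads added for 1 h at 37 deg C in dark.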
DT40 TDP1 no CPT = qHTS for Inhibitors of human tyrosyl-DNA phosphodiesterase 1 (TDP1): qHTS in cells in absence of CPT; DT40 Tdp1-/- hTDP1 cells, no CPT, ATP luminescence, 48 h; Potency, µM (highest dose often 46.2 µM), usual class: inhibitors; 420,000 tested, 15% active; AID 686978, 2013; note: nearly all actives have a fitted effect of over 55% in size
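A cellular qHTS used chicken DT40 cells lacking endogenous Tdp1 but carrying stably transfected human TDP1. Compounds were applied without camptothecin, and cell growth kinetics were judged by ATP-dependent luminescence after ≥48 hr.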
TDP1 inh = blocks human tyrosyl-DNA phosphodiesterase 1 | 350,000 tested, 0.28% active | Potency, µM (doses to about 130 µM), hits mostly inhibitors | Q9NUW8 | AID 485290 | recombinant TDP1, AlphaScreen DNA substrate cleavage; note: nearly all actives have a fitted effect of over 40% in size
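Tdp1 1 nM final; 15 min RT w/ cpd; substrate 15 nM, 5 min; beads 10 ug/ml, 10 min; AlphaScreen read. Neg ctrl: no enzyme.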
DT40 TDP1 CPT = growth inhibition of DT40 Tdp1-/-;hTDP1 cells with camptothecin (screen for TDP1 inhibitors); Potency, µM (titrated, usually from 46.2 µM), hits mostly inhibitors; 420,000 tested, 12% active; AID 686979; chicken DT40 Tdp1-/-;hTDP1 cells + 20 nM CPT, ATP luminescence, 48 h; note: nearly all actives have a fitted effect of over 55% in size
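Chicken DT40 Tdp1-/- cells stably complemented with human TDP1 were seeded at 400 cells/well in medium containing 20 nM camptothecin, exposed to pin-transferred compounds, and grown at 37 °C for at least 48 hr. Viability was read as ATP luminescence.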
IL-1B inflam inh = inflammasome signaling inhibition, IL-1 beta readout. THP-1 LPS/ATP IL-1B secretion, AlphaLISA, 16 h; stronger effect = lower value. activity change, % at 57.5 µM. 360,000 tested, 4.7% active. AID 743279; in the data active = activity change below about -50%; inconclusive = mostly about -30% to -49%
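Secreted IL-1B measured by AlphaLISA bead assay after 16 h compound exposure of THP-1 cells; compounds (final up to 57.5 uM) added 1 h before LPS (250 ng/mL) and ATP (1.25 mM) stimulation; lower signal means less secretion.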
Six1-Eya2 inh = Six1/Eya2 interaction inhibition | Q15475+O00167 | activity change, % (test concentration not listed) | AID 651725 | 360,000 tested, 0.56% active | AlphaScreen GST-Six1/His-Eya2 binding, biochemical; stronger effect = lower value; in the data active = activity change below about -65%; inconclusive = mostly about -30% to -63%
Target sequence (O00167 whole entry, looked up): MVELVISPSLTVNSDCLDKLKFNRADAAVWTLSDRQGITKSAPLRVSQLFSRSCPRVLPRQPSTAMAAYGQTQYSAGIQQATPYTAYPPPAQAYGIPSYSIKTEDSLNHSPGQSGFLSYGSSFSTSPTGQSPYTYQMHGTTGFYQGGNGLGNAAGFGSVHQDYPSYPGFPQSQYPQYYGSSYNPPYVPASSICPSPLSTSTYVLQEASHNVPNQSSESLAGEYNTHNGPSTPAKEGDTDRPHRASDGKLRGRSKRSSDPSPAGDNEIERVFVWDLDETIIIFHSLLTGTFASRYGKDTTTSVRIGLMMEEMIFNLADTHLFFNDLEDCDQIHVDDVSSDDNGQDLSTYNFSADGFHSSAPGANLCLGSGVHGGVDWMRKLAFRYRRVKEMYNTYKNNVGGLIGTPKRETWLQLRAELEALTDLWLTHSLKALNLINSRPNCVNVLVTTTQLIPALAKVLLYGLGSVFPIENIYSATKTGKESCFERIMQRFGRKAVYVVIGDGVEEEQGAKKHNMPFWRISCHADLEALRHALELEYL
Target sequence (Q15475 whole entry, looked up): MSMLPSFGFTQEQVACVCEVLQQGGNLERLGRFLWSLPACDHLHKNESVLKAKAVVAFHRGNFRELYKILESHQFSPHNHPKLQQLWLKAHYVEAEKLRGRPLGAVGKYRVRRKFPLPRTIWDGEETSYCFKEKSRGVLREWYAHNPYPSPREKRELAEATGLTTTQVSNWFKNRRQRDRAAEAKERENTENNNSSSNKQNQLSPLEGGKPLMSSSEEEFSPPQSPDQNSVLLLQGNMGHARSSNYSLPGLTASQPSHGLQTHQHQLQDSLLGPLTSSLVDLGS
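Compounds are tested against tagged Six1 and Eya2 proteins bridged by glutathione donor and nickel acceptor beads; after a one-hour incubation at 37 °C without light, AlphaScreen emission is recorded.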
Hits are given with their value; 0 = inactive; ? = inconclusive; - = not tested or not shown. Unless noted, calls come from the whole dose curve; as a rule, active = well fitted curve in the direction sought with a large enough effect; inconclusive = small, poorly fitted or top-dose-only effect, or another doubt; inactive = no such curve, though single readings can be large; an effect the other way counts as inactive or inconclusive.

SMILES | CtBP-E1A inh | DT40 TDP1 no CPT | TDP1 inh | DT40 TDP1 CPT | IL-1B inflam inh | Six1-Eya2 inh
Cc1ccc(OCC(O)CN2CCN(c3ccccn3)CC2)c(C)c1 (stereo unspecified) | 0 | 0 | 0 | 0 | 0 | 0
CCCS(=O)(=O)N1CCCC(C(=O)NCCN(Cc2ccccc2)C(C)C)C1 (stereo unspecified) | 0 | 0 | 0 | 0 | 0 | 0
COc1ccc(S(=O)(=O)n2nc(-c3cc(OC)c(OC)c(OC)c3)cc2N)cc1OC | 0 | ? | 0 | 0 | 0 | 0
Nc1nc2ccccc2cc1C(=O)NCc1ccc(-c2ccccc2)cc1 | 0 | 0.16µM | - | 1µM | 0 | 0
Cc1nn(-c2nc3ccccc3[nH]2)c(N)c1-c1ccccc1 | 0 | 16.4µM | 0 | ? | 0 | 0
CN(Cc1ccccc1)C(=O)c1cccc(NC(=O)Cc2ccc(NC(=O)C3CCN(C(=O)CCc4ccccc4)CC3)cc2)c1 | 0 | 16µM | - | ? | 0 | 0
CC(=O)c1sc(NC(=O)CN2C(=O)C3CCCCC3C2=O)nc1-c1ccccc1 (stereo unspecified) | - | 0 | 0 | 0 | 0 | 0
N=c1sccn1CC(=O)N1N=C(c2ccc(Cl)cc2)CC1c1ccco1 (stereo unspecified) | 0 | 23.1µM | 0 | ? | 0 | 0
CCCn1nnc(NC(=S)NC(=O)Cc2ccccc2)n1 | 0 | 23.1µM | 0 | ? | 0 | 0
CCN1CCN(c2ccc(NC(=O)c3cccc(OCc4ccccc4)c3)cc2)CC1 | 0 | ? | - | ? | -80 | 0
Cc1ccc(NC(=O)CSc2ccccc2)cc1S(=O)(=O)N1CCCCC1 | 0 | ? | 0 | 15µM | 0 | 0
CCCN1CCN(C(=O)Cn2c(-c3cccs3)cc3cc(F)ccc32)CC1 | - | 0 | 0 | 11.6µM | - | -
CCOc1ccc(OCC)c(NC(=O)CCCN2C(=S)NC(C)(C)CC2C)c1 (stereo unspecified) | 0 | 16µM | 0 | 16µM | 0 | 0
COC(=O)CSc1nnc(CSc2nc(C)cc(C)n2)n1Cc1ccco1 | 0 | 0 | 0 | 0 | 0 | 0
CC(C)Oc1ccc(CN2CCCC(CO)(Cc3ccc(F)cc3)C2)cc1 (stereo unspecified) | 0 | ? | 0 | ? | -71.8 | 0
CC(C)(C)n1nnnc1C(c1ccncc1)N1CCN(C2CCCCC2)CC1 (stereo unspecified) | 0 | 0 | 0 | 0 | 0 | 0
COc1ccc(S(=O)(=O)Nc2cccc3ccc(O)cc23)cc1 | 0 | 7.31µM | - | 6.51µM | 0 | 0
CN(C)c1cccc2c(C=C(C#N)C#N)ccc(N(C)C)c12 | 0 | ? | 0 | ? | -95 | 0
COc1ccc(C)cc1NC(=O)c1cc2ccccn2n1 | - | 0 | 0 | 0 | - | -
CC1CCCN(S(=O)(=O)c2ccc3c(c2)C(C)(C)C(=O)N3C)C1 (stereo unspecified) | 0 | 0 | - | ? | 0 | 0
Cc1cccc(CSc2nc3nc(C)cc(C)n3n2)c1 | 0 | 0 | - | ? | 0 | ?
CC(=O)N1CCN(C(c2ccccc2)c2ccccc2)CC1 | 0 | 0 | - | 0 | 0 | 0
NC(CSC(c1ccccc1)(c1ccccc1)c1cccc2ccccc12)C(=O)O (stereo unspecified) | 0 | ? | - | ? | -50 | 0
COCCNC(=O)c1sc2nc(-c3ccccc3)cn2c1C | 0 | 0 | 0 | 0 | 0 | 0
COc1ccc(CNCc2c(C(=O)O)n(Cc3ccc(F)cc3)c3cc(C)ccc23)cc1OC | - | 23µM | 0 | 21µM | - | -
SMILES | CtBP-E1A inh | DT40 TDP1 no CPT | TDP1 inh | DT40 TDP1 CPT | IL-1B inflam inh | Six1-Eya2 inh
COc1ccc(/C=N/NC(=O)CCCOc2ccc(Cl)cc2Cl)cc1[N+](=O)[O-] | 0 | 16µM | 0 | ? | 0 | 0
COc1ccc(-c2c3c(nc4sc(C(=O)Nc5ccc(F)cc5)c(N)c24)CC(C)(C)CC3=O)cc1 | - | 15µM | - | ? | - | -
CN(C)c1ccc(C2NC(=O)c3ccccc3N2)cc1 (stereo unspecified) | 0 | 0 | 0 | 0 | 0 | 0
CCOC(=O)c1c(N)sc(N)c1C(=O)OCC | 0 | 5.2µM | 0 | 4.6µM | -71 | 0
COc1ccc(N=Cc2nc(-c3ccccc3)oc2OC(=O)c2ccccc2)cc1 | - | 23µM | 0 | 21µM | 0 | 0
COC(=O)c1ccc(C)c(NC(=O)CSc2nc3[nH]c(=O)cc(O)c3s2)c1 | - | 0 | 0 | 0 | 0 | 0
Cc1ccc(Cc2c(-c3ccco3)nc3c(C)cc(Br)cn23)cc1 | 0 | 6.5µM | - | 3.7µM | -70 | ?
O=C(NCCc1ccccc1)c1ccc2nc(N3CCCCC3)sc2c1 | - | ? | 0 | 0 | - | -
Oc1ccc(/C=N/n2c(-c3ccco3)csc2=Nc2cccnc2)c(O)c1 | -93 | 15µM | 0 | 12µM | 0 | -93
Cc1ccc2nc(N3CCN(C(=O)c4ccc(F)cc4)CC3)c(C#N)cc2c1 | - | 23µM | - | ? | 0 | 0
CC(C)N(C(=O)Cn1cc(SCC(=O)Nc2ccccc2F)c2ccccc21)C(C)C | - | 13µM | 0 | ? | - | -
CC(CCc1ccccc1)NC(=O)c1nnc(Cc2ccc(Cl)cc2)o1 (stereo unspecified) | 0 | ? | 0 | 29µM | -59 | 0
CCNc1sc(S(C)(=O)=O)nc1S(=O)(=O)c1ccc(C)cc1 | - | 0 | 0 | 0 | - | -
COC(=O)c1ccc(NC(=O)c2cccc(C)c2[N+](=O)[O-])cc1 | - | 0 | 0 | 0 | 0 | 0
Cc1[nH]c2ccccc2c1/C=C/c1nc2ccccc2c(=O)n1CCO | 0 | 4.61µM | 0 | 6.51µM | -84.3 | 0
COc1cccc([C@@H]2Oc3ccc(Br)cc3C(=O)[C@H]2OC(=O)NCc2ccco2)c1 | - | - | 0 | - | - | -
CCCc1nc2ccccc2n2c(-c3ccccc3)c3c(=O)n(C)c(=O)n(C)c3c12 | - | ? | 0 | 13µM | - | -
Cc1cc(C)c(O)c(-c2cc(C(=O)Nc3cccnc3)[nH]n2)c1 | ? | ? | 0 | ? | - | 0
O=C(CN1CCN(Cc2ccccc2Cl)C1=O)NCc1ccco1 | 0 | 0 | 0 | 0 | 0 | 0
COc1ccc(N=C2SC(CC(=O)Nc3ccccc3)C(=O)N2CCN2CCOCC2)cc1 (stereo unspecified) | 0 | 0 | 0 | 0 | 0 | 0
CCc1c(O)c(-c2ccccc2)c(=O)n(-c2ccccn2)c1-c1ccccc1 | 0 | 0 | 0 | 0 | 0 | 0
COc1cc(C(=O)NCC2(c3ccccc3)CCCC2)cc(OC)c1OC | 0 | 14.6µM | 0 | 14.6µM | 0 | 0
CCCc1c(C)[nH]c2ccccc2c1=O | 0 | ? | 0 | ? | 0 | 0
C#CCOc1ccc(C2C3=C(COC3=O)Nc3cc4c(cc32)OCO4)cc1OC (stereo unspecified) | 0 | 1µM | 0 | 0.82µM | 0 | 0

Compound activity: PubChem, National Center for Advancing Translational Sciences (NCATS)
